The supplement of paper PMC6411743
± gives the standard deviation of the averaged measurements. The full data set covers some 5,400 targets. This sample favours those with the largest changes.

Compound: Nc1nc2c(ncn2[C@@H]2O[C@H](COP(=O)(O)OP(=O)(O)OP(=O)(O)O)[C@@H](O)[C@H]2O)c(=O)[nH]1 [guanosine triphosphate]
Assay: NP40-soluble protein abundance relative to vehicle (solubility fold change) (ratio); higher = more soluble protein in presence of GTP
How it was run: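 Each value is a fold change relative to the detergent-processed vehicle, calculated per replicate from vsn-normalised intensities. Jurkat crude lysate received eight concentrations (0.1 to 10 mM) for 10 min at room temperature and 3 min at 37 °C, then was solubilised in 0.8% NP40 with benzonase (60 min, 4 °C). The ultracentrifuged supernatant was TMT-labelled and run by LC-MS/MS in three independent experiments.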

Sequence of UniProt Q9BTY7 (Q9BTY7 whole entry): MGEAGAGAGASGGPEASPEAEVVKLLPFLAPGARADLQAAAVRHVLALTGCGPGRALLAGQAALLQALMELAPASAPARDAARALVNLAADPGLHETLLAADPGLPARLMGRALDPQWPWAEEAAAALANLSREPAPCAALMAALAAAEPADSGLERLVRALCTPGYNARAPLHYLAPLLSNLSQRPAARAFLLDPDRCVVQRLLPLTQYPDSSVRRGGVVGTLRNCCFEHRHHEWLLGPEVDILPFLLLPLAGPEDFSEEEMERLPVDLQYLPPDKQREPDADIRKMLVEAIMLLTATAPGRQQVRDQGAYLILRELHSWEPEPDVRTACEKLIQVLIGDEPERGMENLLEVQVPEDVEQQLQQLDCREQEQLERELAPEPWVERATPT
Sequence of UniProt Q96LT9 (Q96LT9 whole entry): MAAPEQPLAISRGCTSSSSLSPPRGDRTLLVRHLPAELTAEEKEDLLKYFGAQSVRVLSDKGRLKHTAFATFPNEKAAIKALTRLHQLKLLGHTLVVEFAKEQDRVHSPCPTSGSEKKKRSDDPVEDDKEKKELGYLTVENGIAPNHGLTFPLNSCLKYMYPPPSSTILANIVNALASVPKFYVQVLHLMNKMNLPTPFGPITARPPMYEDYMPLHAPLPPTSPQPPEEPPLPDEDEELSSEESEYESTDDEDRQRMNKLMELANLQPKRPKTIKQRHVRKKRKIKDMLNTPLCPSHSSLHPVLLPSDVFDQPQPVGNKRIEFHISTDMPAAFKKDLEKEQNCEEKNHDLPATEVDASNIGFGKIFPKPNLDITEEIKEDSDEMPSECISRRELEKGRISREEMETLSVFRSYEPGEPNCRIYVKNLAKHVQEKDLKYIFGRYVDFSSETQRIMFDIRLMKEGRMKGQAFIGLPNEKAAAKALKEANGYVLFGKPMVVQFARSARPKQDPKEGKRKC
Sequence of UniProt Q9BSF4 (Q9BSF4 whole entry): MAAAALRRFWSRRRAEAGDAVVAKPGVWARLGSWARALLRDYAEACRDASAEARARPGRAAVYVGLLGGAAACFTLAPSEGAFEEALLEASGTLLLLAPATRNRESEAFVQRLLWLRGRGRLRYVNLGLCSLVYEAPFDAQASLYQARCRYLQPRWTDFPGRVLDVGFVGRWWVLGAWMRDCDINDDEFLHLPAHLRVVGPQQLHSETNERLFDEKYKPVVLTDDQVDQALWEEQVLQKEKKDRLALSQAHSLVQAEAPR
Sequence of UniProt Q9UNX4 (Q9UNX4 whole entry): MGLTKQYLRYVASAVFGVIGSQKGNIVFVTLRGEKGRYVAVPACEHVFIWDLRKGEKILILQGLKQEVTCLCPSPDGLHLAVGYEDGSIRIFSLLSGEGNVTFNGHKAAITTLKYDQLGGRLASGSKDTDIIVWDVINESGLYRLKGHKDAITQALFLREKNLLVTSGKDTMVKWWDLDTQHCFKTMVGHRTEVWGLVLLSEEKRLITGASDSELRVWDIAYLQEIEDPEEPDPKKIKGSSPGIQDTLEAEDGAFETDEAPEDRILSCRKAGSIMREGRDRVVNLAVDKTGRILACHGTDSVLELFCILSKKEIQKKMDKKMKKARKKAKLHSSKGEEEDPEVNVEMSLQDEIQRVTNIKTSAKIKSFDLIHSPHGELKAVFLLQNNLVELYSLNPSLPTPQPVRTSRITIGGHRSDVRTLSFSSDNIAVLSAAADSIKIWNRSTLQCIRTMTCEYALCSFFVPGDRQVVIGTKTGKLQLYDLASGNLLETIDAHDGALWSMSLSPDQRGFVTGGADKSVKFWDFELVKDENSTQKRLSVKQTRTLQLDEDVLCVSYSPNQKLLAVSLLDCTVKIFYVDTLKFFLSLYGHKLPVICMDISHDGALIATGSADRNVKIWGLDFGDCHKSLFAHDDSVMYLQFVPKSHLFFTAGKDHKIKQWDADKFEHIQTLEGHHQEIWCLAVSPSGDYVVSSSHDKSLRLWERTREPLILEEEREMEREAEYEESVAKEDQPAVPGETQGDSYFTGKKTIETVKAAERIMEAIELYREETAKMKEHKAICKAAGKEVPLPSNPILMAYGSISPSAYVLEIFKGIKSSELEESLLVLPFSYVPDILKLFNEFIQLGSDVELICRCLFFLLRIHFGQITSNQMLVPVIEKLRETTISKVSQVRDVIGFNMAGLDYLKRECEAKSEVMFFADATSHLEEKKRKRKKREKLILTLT
Sequence of UniProt Q9BPX3 (Q9BPX3 whole entry, looked up): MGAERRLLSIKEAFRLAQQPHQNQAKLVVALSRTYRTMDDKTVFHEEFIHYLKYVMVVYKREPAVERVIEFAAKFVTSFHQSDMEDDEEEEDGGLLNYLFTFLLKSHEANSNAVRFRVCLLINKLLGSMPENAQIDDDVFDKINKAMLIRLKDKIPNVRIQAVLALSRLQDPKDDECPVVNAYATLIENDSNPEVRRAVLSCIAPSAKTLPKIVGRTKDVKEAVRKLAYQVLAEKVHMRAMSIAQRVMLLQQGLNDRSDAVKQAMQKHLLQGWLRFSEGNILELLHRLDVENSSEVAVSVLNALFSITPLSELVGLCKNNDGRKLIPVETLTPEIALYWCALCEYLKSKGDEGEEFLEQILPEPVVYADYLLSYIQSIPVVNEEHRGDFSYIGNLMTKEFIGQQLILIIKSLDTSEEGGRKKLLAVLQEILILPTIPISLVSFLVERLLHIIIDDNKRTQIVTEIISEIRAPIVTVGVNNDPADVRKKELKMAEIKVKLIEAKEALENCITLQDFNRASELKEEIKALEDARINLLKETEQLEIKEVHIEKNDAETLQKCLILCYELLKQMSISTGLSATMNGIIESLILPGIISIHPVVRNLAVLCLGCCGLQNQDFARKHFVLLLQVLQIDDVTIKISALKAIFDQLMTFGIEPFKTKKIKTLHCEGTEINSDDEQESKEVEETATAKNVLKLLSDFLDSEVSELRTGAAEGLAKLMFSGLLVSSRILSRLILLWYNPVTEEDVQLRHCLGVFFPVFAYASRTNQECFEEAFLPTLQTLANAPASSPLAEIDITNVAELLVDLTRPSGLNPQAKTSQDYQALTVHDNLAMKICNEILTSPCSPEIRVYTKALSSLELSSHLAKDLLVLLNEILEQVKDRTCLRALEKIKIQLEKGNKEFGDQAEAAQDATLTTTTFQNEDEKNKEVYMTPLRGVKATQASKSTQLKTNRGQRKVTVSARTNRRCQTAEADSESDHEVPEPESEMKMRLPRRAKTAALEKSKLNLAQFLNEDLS
Sequence of UniProt Q9BTE7 (Q9BTE7 whole entry): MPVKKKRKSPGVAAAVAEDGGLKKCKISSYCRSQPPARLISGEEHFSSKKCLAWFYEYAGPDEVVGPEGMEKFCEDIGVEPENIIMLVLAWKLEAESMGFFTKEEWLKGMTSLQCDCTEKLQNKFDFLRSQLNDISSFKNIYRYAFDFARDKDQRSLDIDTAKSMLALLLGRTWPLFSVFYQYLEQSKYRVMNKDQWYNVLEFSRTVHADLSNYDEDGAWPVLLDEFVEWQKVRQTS
Sequence of UniProt Q96I99 (Q96I99 whole entry): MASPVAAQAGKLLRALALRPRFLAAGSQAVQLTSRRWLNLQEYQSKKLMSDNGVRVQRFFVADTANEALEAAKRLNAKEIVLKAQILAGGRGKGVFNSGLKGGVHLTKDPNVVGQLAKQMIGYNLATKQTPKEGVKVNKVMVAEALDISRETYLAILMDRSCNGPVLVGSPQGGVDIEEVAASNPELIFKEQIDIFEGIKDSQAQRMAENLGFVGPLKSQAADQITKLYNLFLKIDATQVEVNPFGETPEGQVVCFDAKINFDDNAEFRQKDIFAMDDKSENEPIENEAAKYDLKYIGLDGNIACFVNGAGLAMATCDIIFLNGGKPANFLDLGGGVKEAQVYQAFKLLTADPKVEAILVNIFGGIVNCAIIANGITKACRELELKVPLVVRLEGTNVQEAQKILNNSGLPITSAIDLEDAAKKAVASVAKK
Sequence of UniProt Q9Y6V7 (Q9Y6V7 whole entry): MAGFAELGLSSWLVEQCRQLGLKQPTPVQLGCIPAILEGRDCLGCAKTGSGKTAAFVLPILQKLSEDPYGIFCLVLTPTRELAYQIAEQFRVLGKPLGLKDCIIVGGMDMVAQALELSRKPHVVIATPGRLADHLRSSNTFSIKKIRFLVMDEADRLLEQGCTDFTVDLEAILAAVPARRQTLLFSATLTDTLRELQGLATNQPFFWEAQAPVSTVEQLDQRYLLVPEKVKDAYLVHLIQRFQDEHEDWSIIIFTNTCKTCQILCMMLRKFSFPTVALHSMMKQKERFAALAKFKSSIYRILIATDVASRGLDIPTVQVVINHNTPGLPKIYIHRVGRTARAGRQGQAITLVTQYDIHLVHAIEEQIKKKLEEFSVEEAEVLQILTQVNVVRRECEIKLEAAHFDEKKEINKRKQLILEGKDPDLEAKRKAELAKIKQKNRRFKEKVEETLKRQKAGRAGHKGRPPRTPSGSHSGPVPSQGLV
Sequence of UniProt Q9P0P0 (Q9P0P0 whole entry): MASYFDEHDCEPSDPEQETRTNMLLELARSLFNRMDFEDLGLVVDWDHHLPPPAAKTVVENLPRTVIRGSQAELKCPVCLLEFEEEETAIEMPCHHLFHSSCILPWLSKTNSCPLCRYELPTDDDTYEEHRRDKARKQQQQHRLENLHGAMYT
Sequence of UniProt Q9NRX1 (Q9NRX1 whole entry): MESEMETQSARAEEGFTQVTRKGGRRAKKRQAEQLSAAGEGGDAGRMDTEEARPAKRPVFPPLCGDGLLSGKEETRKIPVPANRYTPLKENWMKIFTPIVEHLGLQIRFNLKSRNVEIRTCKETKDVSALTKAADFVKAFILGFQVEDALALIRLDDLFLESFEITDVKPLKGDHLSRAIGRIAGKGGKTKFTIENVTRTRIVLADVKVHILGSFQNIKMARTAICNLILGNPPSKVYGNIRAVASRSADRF
Sequence of UniProt Q9HA47 (Q9HA47 whole entry): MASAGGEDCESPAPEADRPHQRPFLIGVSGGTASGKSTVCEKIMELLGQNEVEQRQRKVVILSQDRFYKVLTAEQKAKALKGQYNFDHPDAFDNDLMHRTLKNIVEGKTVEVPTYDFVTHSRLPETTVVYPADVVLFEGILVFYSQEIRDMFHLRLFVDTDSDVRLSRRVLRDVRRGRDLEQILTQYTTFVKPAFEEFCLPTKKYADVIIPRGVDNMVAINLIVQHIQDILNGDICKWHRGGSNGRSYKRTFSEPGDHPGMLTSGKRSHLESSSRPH

Target	NP40-soluble protein abundance (concentration: 0.1mM)	NP40-soluble protein abundance (concentration: 0.5mM)	NP40-soluble protein abundance (concentration: 1mM)	NP40-soluble protein abundance (concentration: 2mM)	NP40-soluble protein abundance (concentration: 4mM)	NP40-soluble protein abundance (concentration: 6mM)	NP40-soluble protein abundance (concentration: 8mM)	NP40-soluble protein abundance (concentration: 10mM)
DDX21 (UniProt Q9NR30)	1.11 ± 0.027	1.1 ± 0.048	1.18 ± 0.026	1.32 ± 0.019	1.56 ± 0.018	1.82 ± 0.028	2.13 ± 0.038	2.698 ± 0.024
UniProt Q9NZM5	0.985 ± 0.053	0.939 ± 0.14	1.04 ± 0.083	1.03 ± 0.17	1.05 ± 0.16	1.07 ± 0.21	1.18 ± 0.17	1.13 ± 0.093
CCDC124 (UniProt Q96CT7)	1.01 ± 0.047	0.984 ± 0.019	1.12 ± 0.063	1.17 ± 0.067	1.41 ± 0.17	1.57 ± 0.22	1.61 ± 0.22	2.24 ± 0.18
NHP2 (UniProt Q9NX24)	0.959 ± 0.056	0.942 ± 0.054	1.02 ± 0.069	1.09 ± 0.067	1.2 ± 0.096	1.39 ± 0.16	1.45 ± 0.16	1.75 ± 0.35
SUCLG2 (UniProt Q96I99)	0.959 ± 0.049	0.966 ± 0.053	0.933 ± 0.043	0.901 ± 0.06	0.889 ± 0.059	0.889 ± 0.052	0.886 ± 0.048	0.871 ± 0.068
DCUN1D5 (UniProt Q9BTE7)	0.984 ± 0.048	0.929 ± 0.07	0.918 ± 0.076	0.916 ± 0.077	0.948 ± 0.027	0.883 ± 0.056	0.891 ± 0.069	0.883 ± 0.074
DDX49 (UniProt Q9Y6V7)	1.02 ± 0.056	1.01 ± 0.047	1.03 ± 0.026	1.05 ± 0.072	1.12 ± 0.037	1.19 ± 0.022	1.26 ± 0.076	1.21 ± 0.077
LEMD3 (UniProt Q9Y2U8)	0.989 ± 0.049	1 ± 0.038	1.01 ± 0.037	1.01 ± 0.048	0.999 ± 0.036	0.985 ± 0.033	1.01 ± 0.049	0.985 ± 0.027
NCAPG (UniProt Q9BPX3)	0.992 ± 0.015	1.06 ± 0.016	0.986 ± 0.03	1.03 ± 0.044	0.978 ± 0.042	1.01 ± 0.047	0.987 ± 0.056	1.01 ± 0.031
UniProt Q9BTY7	0.967 ± 0.086	0.856 ± 0.056	1.07 ± 0.088	1.05 ± 0.033	1.03 ± 0.082	0.998 ± 0.049	0.924 ± 0.18	1.03 ± 0.14
PNO1 (UniProt Q9NRX1)	1.04 ± 0.082	1.09 ± 0.17	1.14 ± 0.19	1.15 ± 0.28	1.09 ± 0.27	1.09 ± 0.3	1.15 ± 0.28	1.15 ± 0.32
WDR3 (UniProt Q9UNX4)	1.12 ± 0.08	1.15 ± 0.098	1.13 ± 0.061	1.42 ± 0.13	1.81 ± 0.16	1.98 ± 0.2	2.04 ± 0.12	1.974 ± 0.012
UniProt Q96LT9|Q96LT9-2	1.26 ± 0.038	1.16 ± 0.16	1.42 ± 0.12	1.49 ± 0.3	1.61 ± 0.28	1.6 ± 0.35	1.72 ± 0.51	1.8 ± 0.54
RNF181 (UniProt Q9P0P0)	0.961 ± 0.027	0.925 ± 0.028	1.05 ± 0.077	1.03 ± 0.045	1.01 ± 0.013	1.02 ± 0.05	1.04 ± 0.1	1.09 ± 0.075
UniProt Q9HA47|Q9HA47-3|Q9HA47-4	1.01 ± 0.02	0.946 ± 0.037	1.05 ± 0.1	0.966 ± 0.056	0.98 ± 0.1	0.987 ± 0.034	0.983 ± 0.12	0.958 ± 0.024
DMAP1 (UniProt Q9NPF5)	1.04 ± 0.056	1.06 ± 0.059	1.11 ± 0.079	1.17 ± 0.099	1.22 ± 0.12	1.24 ± 0.15	1.29 ± 0.2	1.26 ± 0.18
UniProt Q969H8	0.971 ± 0.023	0.949 ± 0.034	0.884 ± 0.026	0.85 ± 0.019	0.834 ± 0.05	0.853 ± 0.057	0.8 ± 0.046	0.764 ± 0.085
UniProt Q9BSF4	1.16 ± 0.16	1.09 ± 0.11	1.12 ± 0.085	1.11 ± 0.027	1.18 ± 0.091	1.17 ± 0.037	0.972 ± 0.071	0.97875 ± 0.0002
